Most compounds without a hit are left out; they make up all but 12% or so of the library.
Sfp PPTase inh – inhibitors of Bacillus subtilis Sfp phosphopantetheinyl transferase; Biochemical Sfp PPTase activity, qHTS; Potency, µM, for inactives: largest response in the series, negative = inhibition, most hits filed as inhibitors; hit rate 3.5% among 310,000; AID 1490;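 note: the enzyme is Sfp with the accession as filed and its product quenches rhodamine fluorescence; 0% = enzyme reaction without inhibitor and -100% = no enzyme wells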
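Buffer: 50 mM Hepes-Na pH 7.6, 10 mM MgCl2, 0.01% Nonidet P-40, 0.01% BSA. Enzyme 15 nM, pre-exposed to compound 15 min; substrates then added and fluorescence change tracked over 30 min.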
G9a block – G9a (human) methyltransferase inhibition. Q96KQ7. G9a H3K9 monomethylation, AlphaScreen, 2 h. Potency, µM (series often up to 102 µM), without a hit: at the top dose activity, negative = inhibition, actives largely listed as inhibitors. hit rate 8.8% among 350,000. AID 504332; note: % is set by controls: 0 for no effect and ±100 for the full control effect; nearly all actives have a fitted effect of over 75% in size
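AlphaScreen read-out: biotin-H3K9 peptide (500 nM) methylation by 20 nM enzyme with 20 uM SAM, 2 h at room temperature after 15 min compound preincubation; anti-monomethyl H3K9 antibody plus donor/acceptor beads, 10 min dark.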
BAZ2B inh – inhibitors of human BAZ2B bromodomain. AlphaScreen BAZ2B-H3K14Ac peptide displacement. Potency, µM (top dose mostly 114 µM), inactives show at the top dose activity change, negative = inhibition, hits mostly inhibitors. hit rate 4.4% among 360,000. AID 504333; note: % is set by controls: 0 for no effect and ±100 for the full control effect; nearly all actives have a fitted effect of over 60% in size
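AlphaScreen luminescence quantifies BAZ2B engagement of H3K14Ac peptide; the protein and biotinylated peptide are both at 50 nM final, buffer PBS pH 7.4 with 0.01% Tween-20, all steps at room temperature.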
JMJD2A Tudor – JMJD2A Tudor domain (human) inhibition; AlphaScreen JMJD2A-Tudor / H3K4me3 peptide binding; Potency, µM (titrated, usually from 114 µM), for the others: top-dose activity change, negative = inhibition, actives largely listed as inhibitors; hit rate 4.4% among 390,000; AID 504339; note: % is set by controls: 0 for no effect and ±100 for the full control effect; nearly all actives have a fitted effect of over 50% in size
HP1b binding inh – blocks HP1-beta chromodomain binding to methylated histone tails; P83916; AlphaScreen HP1-beta / biotin-H3K9me3 peptide binding; Potency, µM (highest dose often 114 µM), without a hit: at the top dose activity change, negative = inhibition, hits mostly inhibitors; hit rate 0.56% among 390,000; AID 540317; note: nearly all actives have a fitted effect of over 70% in size
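HP1-beta protein (50 nM final) preincubated 30 min at room temperature with biotinylated H3(1-18)K9me3 peptide (50 nM) in PBS pH 7.4, 0.01% Tween-20, then compound added for 30 min. AlphaScreen streptavidin donor/nickel chelate acceptor beads (10 ug/mL final), 30 min dark, luminescence read.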
Starred values were filed as active, the others as inactive; ? = inconclusive; / = no result shown; ! = a repeat was not active; [ ] = another dose, or the depositor's remark. Calls come from the whole dose curve; as a rule, active = well fitted curve in the direction sought with a large enough effect; inconclusive = small, poorly fitted or top-dose-only effect, or another doubt; inactive = no such curve, though single readings can be large; an effect the other way counts as inactive or inconclusive. Potency is the fitted concentration of half-maximal effect.

SMILES	Sfp PPTase inh	G9a block	BAZ2B inh	JMJD2A Tudor	HP1b binding inh
O=C1CCCC2=C1C(c1ccco1)Nc1ccc3ccccc3c12 (stereo unspecified)	45µM*	16µM*	13µM*	40µM*	50µM*
Cc1ccc2cccnc2c1NC(=S)NC(=O)c1ccccc1	18µM*	?	-39%	-21%	-20%
CCCn1nc(C(=O)Nc2nc(-c3ccccn3)cs2)c2ccccc2c1=O	/	44%[12.7 µM]	?	56µM*	30%
COCCN1C(=O)c2[nH]nc(-c3ccccc3O)c2C1c1ccc(OCc2ccccc2)c(OC)c1 (stereo unspecified)	/	-37%[59 µM]	?	?	9%
CCCn1c(=N)c(C(=O)NCc2cccnc2)cc2c(=O)n3cc(C)ccc3nc21	/	5%[59 µM]	-1%	5%	53%
Cc1ccc(OCC(=O)c2cc(C)n(C)c2C)c([N+](=O)[O-])n1	?	?	56µM*	-29%	1%
Cc1nc(S(=O)(=O)N2CCN(c3ccc(Cl)cc3)CC2)cn1C	/	-4%[59 µM]	-1%	-12%	20%[57 µM]
Clc1ccc(-c2cnnc(-c3ccccn3)n2)cc1	/	/	/	10µM*	31%
Cc1cc(O)c(C(C)C)cc1N=Cc1cc([N+](=O)[O-])ccc1O	14µM*	/	-11%	-21%	15%
OC(COc1ccc(Cl)cc1Cl)Cn1ccnc1 (stereo unspecified)	17%	-2%	-20%	-9%	16%
c1cncc(CSc2ccc(-c3cccnc3)nn2)c1	16%	-7%	-1%	-9%	47%
COC(=O)[C@@]12CCCN1[C@H](c1ccc(-c3ccc(F)cc3)cc1)[C@H]1C(=O)N(C)C(=O)[C@H]12	/	-3%[2.33 µM]	71µM*	-28%	33%
COC(=O)c1[nH]c(C)c(/C(O)=C2\C(=O)C(=O)N(CCN(C)C)C2c2cccc(OC)c2OC)c1C (stereo unspecified)	14%	-20%[59 µM]	4%	-24%	20%
CCN(CC)c1ccc(-n2c(C)cc(C=O)c2C)cc1	-13%	45µM*	?	-7%[11.4 µM]	?
C/C(=N\NC(=O)c1ccc(N2CCCC2=O)cc1)c1ccncc1	11%	17%	3%	-8%	16%
O=C(/C=C/c1cccs1)Nc1scc(-c2ccccc2)c1C(=O)O	32µM*	32µM*	/	7.1µM*	?
COc1cc(/C=N/NC(=O)c2cc(-c3ccco3)nc3ccccc23)cc(OC)c1O	-3%	/	?	?	23%
CCc1c(C)nc2c(C#N)c[nH]n2c1=O	22%	16%[2.33 µM]	-17%	-13%	18%
COc1ccc(CCn2nc(C)c([N+](=O)[O-])c2C)cc1	8%	-3%	-1%	-2%	37%
CCOc1cc(N2CCOCC2)c(OCC)cc1NC(=O)Cc1ccc(OC)c(OC)c1	-21%	50µM*	?	?	-10%
CC(C)(C)C(=O)CSc1nc2ncc(Br)cc2[nH]1	8%	50µM*	-14%	?	54%
Cc1noc(C)c1CCC(=O)N1CCCC(CCC(=O)NCc2ccc(F)c(F)c2)C1 (stereo unspecified)	-3%	?	-24%	100µM*	?
Cc1cc(N(CCO)CCO)nc(-n2nc(C)cc2C)n1	0%	40µM*	-15%	?	52%
CC(C)N1CSC(=S)N(Cc2ccccc2)C1	-6%	32µM*	-10%	-14%	9%
CCOC(=O)NCc1ccc2c(c1)cc(C)n2C	-7%	16%[12.7 µM]	-37%	-27%	-7%
SMILES	Sfp PPTase inh	G9a block	BAZ2B inh	JMJD2A Tudor	HP1b binding inh
O=C(NC(=S)Nc1ccc(CN2CCOCC2)cc1)c1ccc([N+](=O)[O-])cc1Cl	-15%	50µM*	?	-31%	-7%
CC(Oc1cccc(F)c1)C(=O)Nc1ccc(N2CCOCC2)cc1 (stereo unspecified)	/	?	-1%	-19%	30%
Cc1cc(C)c(/C([O-])=C(/C(=S)Nc2ccc(SC(F)F)cc2)[n+]2ccccc2)cc1C	-25%	35µM*	22µM*	?	-22%
CC(C)(C)c1ccc(C(=O)N(Cc2ccc(F)cc2)Cc2ccco2)cc1	/	?	15%	-5%	69%
O=C1CSC(=S)N1/N=C/c1cccnc1	?	7.1µM*	-3%	-7%	6%
CC(=O)OCCCNc1cc(Sc2nc3ccccc3s2)c2nonc2c1[N+](=O)[O-]	2.5µM*	?	-27%	-26%	11%
O=C(NC(=S)Nc1ccc2ncccc2c1)c1ccccc1	50µM*	56µM*	?	?	5%
COC(=O)[C@H]1[C@H]2C[C@@H]3c4[nH]c5cc(OC)ccc5c4CCN3C[C@H]2C[C@@H](OC(=O)c2cc(OC)c(OC)c(OC)c2)[C@@H]1OC	12%	22µM*!	28µM*	56µM*	?
CCCCn1c(-c2ccc([N+](=O)[O-])cc2)n[nH]c1=S	-8%	?	-5%	7.9µM*	?
S=c1nc2ccccc2c2nc(-c3ccccc3)[nH]n12	-11%	-40%	-3%	-16%	20%
COc1ccc(-n2ncc(C(=O)Nc3ccc(C)cc3Cl)c2C2CCN(C(=O)OC(C)(C)C)CC2)cc1	/	-5%[59 µM]	0%[57.1 µM]	-14%	38%
C#CCOCCOCCOCCNc1nc(N2CCOCC2)nc(N2CCN(C(=O)[C@H]([C@@H](C)CC)n3cc(CCCN=C(N)N)nn3)CC2)n1	-5%	50µM*	-36%	-12%	33%
Cc1cc(C)n(CCc2nc(-c3ccc(C)o3)cs2)n1	8.9µM*	?	?	79µM*	?
Cc1cc(NC(=O)c2ccco2)sc1C	/	?	-20%	-21%	12%
CCOc1ccc(-c2cc(CCCC(=O)NCCc3ccc(OCC)c(OCC)c3)no2)cc1	/	-3%[59 µM]	-15%	-14%	33%
Cc1cccc(NC(=O)CNC(=O)c2ccc3nc[nH]c3c2)c1C	/	?	50µM*	-27%	-6%
CC(C)C12CN3CC(C(C)C)(CN(C1)C3c1ccc(Cl)cc1)C2=O (stereo unspecified)	/	-4%[59 µM]	4%	22%	49%
S=c1[nH]nc(-c2cc(-c3ccccc3)n[nH]2)n1/N=C/c1cccc(Cl)c1	?	10µM*	50µM*	40µM*	?
Cc1ccc(-c2nnc(SCc3ccc(C#N)cc3)n2Cc2ccco2)cc1	-6%	/	-35%	79µM*	7%
Cc1ccc(-n2ncc(C(=O)NCCN3CCN(C)CC3)c2C2CCN(C(=O)OC(C)(C)C)CC2)c(C)c1	/	-29%[59 µM]	6%[57.1 µM]	-19%	19%
CCOc1ccc2cc(-c3nnc(Nc4ccc(C)cc4)s3)c(=O)oc2c1	/	-40%[59 µM]	-26%	-11%	32%
CCOc1cccc2sc(NC(=O)c3ccc(S(=O)(=O)N4CCc5ccccc54)cc3)nc12	/	1%[59 µM]	-1%	-22%	11%[57 µM]
CN(C)c1ccc(/C=N/NC(=O)c2ccccc2Cl)cc1	8%	40µM*	-35%	-31%	-7%
CCc1cccc(CC)c1NC(=O)CCS(=O)(=O)c1ccc(Br)s1	/	22µM*	-38%	-31%	-7%
CC1(c2ccc(Cl)cc2)NC(=O)N(CC(=O)N2CCc3ccccc32)C1=O (stereo unspecified)	/	/	/	-7%	27%
CN(C)c1ccc(-c2cc(-n3ccnc3)ncn2)cc1	50µM*	/	/	/	/
Cc1ccc(NC(=O)c2csnn2)c(C)c1	4%	14µM*	4%	-18%[57.1 µM]	63%
CC(=O)c1ccc(-n2c(CCC(=O)O)ccc2-c2cccs2)cc1	20µM*	14µM*	?	?	-5%
CCCc1cc(-c2n[nH]c(=S)n2CC)cs1	0%	?	-37%	3.5µM*	-20%
